HT1080-NT tox: kills 2HG-producing HT-1080-NT fibrosarcoma cells; HT-1080-NT fibrosarcoma viability, CellTiter-Glo ATP luminescence, 48 h; Potency, µM (series often up to 46.1 µM), actives largely listed as cytotoxic; 360,000 tested, 1.6% active; AID 686970;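 further: NT is the 2HG producing partner of a matched IDH1 knockdown line; nearly all actives have a fitted effect of over 55% in size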
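Compounds were tested in concentration-response format on HT-1080-NT cells for 48 hours at 37 degrees C. Cell viability came from CellTiter-Glo luminescence; curves were classified by r2, response magnitude and activity.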
DT40 TDP1 no CPT: qHTS for Inhibitors of human tyrosyl-DNA phosphodiesterase 1 (TDP1): qHTS in cells in absence of CPT; DT40 Tdp1-/- hTDP1 cells, no CPT, ATP luminescence, 48 h; 420,000 tested, 15% active; Potency, µM (titrated, usually from 46.2 µM), hits mostly inhibitors; further: nearly all actives have a fitted effect of over 55% in size
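Readout: luminescence from CellTiter-Glo after 30 min in the dark at RT. Cells: DT40 Tdp1-/- with stable hTDP1, 400/well. Exposure: compounds alone, ≥48 hr, 37 °C.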
KB-V1 MDR tox: KB-V1 MDR subline cytotoxicity; Potency, µM (series often up to 46.1 µM), most hits filed as cytotoxic; 400,000 tested, 3.4% active; KB-V1 MDR cells viability, CellTiter-Glo, 72 h; further: nearly all actives have a fitted effect of over 60% in size
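Cytotoxicity via CellTiter-Glo luminescence after 72 h compound exposure at 37 degrees C. Cells: drug-selected KB-V1 line, DMEM phenol-red free plus 10% FBS. Compounds tested at multiple concentrations; normalized data fitted to concentration-effect curves.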
KB-3-1 cytotox: KB-3-1 parental cell cytotoxicity | KB-3-1 viability, CellTiter-Glo ATP luminescence, 72 h | Potency, µM (series often up to 46.1 µM), hits mostly cytotoxic | 400,000 tested, 1.4% active | AID 1347075; further: nearly all actives have a fitted effect of over 60% in size
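Using CellTiter-Glo luminescence, growth of non-resistant KB-3-1 adenocarcinoma cells is assessed 72 h after pin-tool compound addition at 37 °C. Normalized responses across the concentration series yield fitted curves.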
HT1080 IDH1KD tx: toxicity to HT-1080 IDH1 knockdown cells (counter line). 360,000 tested, 2% active. Potency, µM (series often up to 46.1 µM), actives largely listed as cytotoxic. AID 686971. HT-1080 IDH1 knockdown viability, ATP luminescence, 48 h
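Luminescent ATP read-out (CellTiter-Glo, 10 min at room temperature) after 48 h compound exposure at 37 °C gave viability of IDH1-knockdown HT-1080 cells. Activity was normalised to DMSO and cell-free wells, then fitted as concentration-response curves.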
TDP1 cell CPT: growth inhibition of DT40 Tdp1-/-;hTDP1 cells with camptothecin (screen for TDP1 inhibitors). chicken DT40 Tdp1-/-;hTDP1 cells + 20 nM CPT, ATP luminescence, 48 h. Potency, µM (titrated, usually from 46.2 µM), usual class: inhibitors. 420,000 tested, 12% active. AID 686979; further: nearly all actives have a fitted effect of over 55% in size
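Cell growth measured by CellTiter-Glo luminescence after a minimum 48 h, 37 C compound exposure with 20 nM CPT in Tdp1-knockout DT40 cells stably expressing hTDP1, seeded 400/well; qHTS titration format.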
Numbers stand for hits; 0 = inactive; ? = inconclusive; - = not tested or not shown. Rows were chosen to be rich in hits. Some 19% of all compounds tested hit in one or more screens of this group. The call rests on the fitted dose curve; in most records, active means well fitted curve in the direction sought with a large enough effect; inconclusive means small, poorly fitted or top-dose-only effect, or another doubt; inactive means no such curve, though single readings can be large; an effect the other way counts as inactive or inconclusive.

SMILES	HT1080-NT tox	DT40 TDP1 no CPT	KB-V1 MDR tox	KB-3-1 cytotox	HT1080 IDH1KD tx	TDP1 cell CPT
Cc1ccccc1C(=O)N1CCC1(C)C(=O)NC(C)C (centres undefined)	0	0	0	0	0	0
O=C(NC(c1ccccc1)c1ccc2ccccc2n1)C1CCN(Cc2cccc(C(F)(F)F)c2)CC1 (centres undefined)	?	6.51µM	?	?	14.6µM	7.31µM
COc1cc(CC(=O)N2CCN(S(=O)(=O)c3ccc(C(C)C)cc3)CC2)cc(OC)c1OC	0	21µM	0	0	0	21µM
COc1ccccc1N1CCN(C(=O)c2nn(C)c3c2CS(=O)(=O)c2ccccc2-3)CC1	0	?	?	0	0	?
Cc1ccccc1OCc1nc2c3c(ncn2n1)-c1ccccc1CC31CCCC1	0	15µM	?	?	0	?
CCOC(=O)N1CCN(c2cc(C)c(C(C)=O)cc2F)CC1	0	?	0	0	0	?
COC(=O)CN1C(=S)N(Cc2ccccc2)C(=O)C1CC(=O)Nc1ccc(Br)cc1 (centres undefined)	?	?	0	0	?	16µM
CCOC(=O)C1(CCCc2ccccc2)CCN(Cc2cn(CC)nc2C)CC1	?	?	0	21µM	?	?
COc1ccccc1-c1cc(-c2ccccc2)nc(SC(C(N)=O)c2ccccc2)c1C#N (centres undefined)	?	23µM	?	0	?	?
CC1(C(=O)Nc2cccc3c2CCCC3)CCN1C(=O)Cc1ccccc1Cl (centres undefined)	0	?	0	0	0	?
CCC(C)n1c(OC)nc2c1c(=O)n(C)c(=O)n2C (centres undefined)	0	?	0	0	0	23.1µM
O=C(Nc1ccc(OC(F)(F)F)cc1)c1ccc2nccnc2c1	0	?	0	0	?	0
NC(=O)CSc1nnc(NC(=O)C2CC(=O)N(c3ccc(F)cc3)C2)s1 (centres undefined)	0	21µM	0	0	0	0
CCC(SC1=Nc2ccccc2C2=NC(CC(C)C)C(=O)N12)C(=O)Nc1ccc2c(c1)OCO2 (centres undefined)	0	?	15µM	?	0	?
COc1ccc(NC(=O)CSc2n[nH]c(-c3ccccc3)n2)cc1Cl	-	?	?	0	-	?
Cn1cnc([N+](=O)[O-])c1Nc1cccc(O)c1	0	0	0	0	0	0
O=c1c2ccccc2oc2ccc(NCCCn3ccnc3)cc12	0	?	?	0	0	?
O=C(Nc1ccccc1C(F)(F)F)C1(S(=O)(=O)c2ccc(Cl)cc2)CC1	-	0	0	0	-	0
Cc1ccccc1CNC(=O)C(=O)Nc1nccs1	0	0	0	0	0	0
C=CC(=O)N1c2ccccc2Sc2ccc(NC(=O)OCC)cc21	?	29.1µM	0	?	?	?
O=C(CCC1CCCCC1)Nc1ccccc1-c1ccccc1	0	0	?	0	0	0
Clc1ccc(-c2ccc(SCc3ccccn3)nn2)cc1	0	0	0	0	0	?
CCCC(=O)N1CCC1(C)C(=O)Nc1cccc(OC(C)C)c1 (centres undefined)	0	?	0	0	0	0
COc1ccc(N2CCN(C(=O)c3cccc(-n4c(C)nc5cccnc54)c3)CC2)cc1	-	23µM	0	0	-	16µM
N#C/C(C(=O)N1CCCCC1)=C1/N=C(N)c2ccccc21	0	0	0	0	0	0
CN(C)c1ccc(/C=C2\C(=O)/C(=C\c3ccc(N(C)C)cc3)c3ccccc32)cc1	-	?	0	0	-	?
COc1ccc(CCNC(=O)c2ccc(Cn3c(=O)c4cccn4c4cccnc43)cc2)cc1OC	-	?	-	-	-	0
O=C(CSc1nccn1C1CCCC1)Nc1ccccc1	-	0	-	-	-	0
CCc1nn2c(=O)cc(COC(=O)c3cccc(NC(=O)c4ccccc4C)c3)nc2s1	-	14.6µM	-	-	-	20.6µM
CCN(CC)S(=O)(=O)c1cccc(NC(=O)c2cccc(S(=O)(=O)N3CCCC3)c2)c1	0	16µM	?	0	0	?

Screening data (PubChem BioAssay)
